High-throughput results deposited in PubChem by Broad Institute.
Compounds with a hit are over-represented: about 2% of the library has one in this group of screens.
STK33 kin inh – STK33 kinase inhibitors, primary screen, biochemical, luminescence, ADP-Glo, MBP substrate; AID 2322, 2010; inhibition, % at 12.5 µM; Serine/threonine-protein kinase 33 (Homo sapiens), Q9BYT3; 27,000 tested, 0.44% active; in the data active = inhibition above about 20%; inconclusive = no clear call, values can overlap the other calls
Target sequence (Q9BYT3 whole entry, looked up): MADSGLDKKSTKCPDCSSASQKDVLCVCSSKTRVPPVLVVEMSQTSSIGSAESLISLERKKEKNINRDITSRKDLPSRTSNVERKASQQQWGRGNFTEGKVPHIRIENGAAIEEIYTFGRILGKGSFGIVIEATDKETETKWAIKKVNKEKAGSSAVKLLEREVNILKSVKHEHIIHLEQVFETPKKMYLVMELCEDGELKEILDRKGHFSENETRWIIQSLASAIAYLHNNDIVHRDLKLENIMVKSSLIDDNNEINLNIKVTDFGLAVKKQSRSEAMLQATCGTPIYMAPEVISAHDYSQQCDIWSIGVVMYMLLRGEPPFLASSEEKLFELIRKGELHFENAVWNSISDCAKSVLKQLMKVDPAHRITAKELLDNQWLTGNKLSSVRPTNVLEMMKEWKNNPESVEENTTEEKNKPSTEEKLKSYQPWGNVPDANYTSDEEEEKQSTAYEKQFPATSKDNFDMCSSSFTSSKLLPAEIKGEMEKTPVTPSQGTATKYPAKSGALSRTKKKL
ID4 SMM – binders of human ID4 protein, primary screen, biochemical, small molecule microarray, single point. DNA-binding protein inhibitor ID-4 (Homo sapiens), P47928. Flag-ID4 binding, fluorescence F/B. calls only. 31,000 tested, 1.2% active. AID 624137, 2012; call rule not given here;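 also: a binder raises fluorescence above local background on the spot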
p53 PUMA act – mutant p53 pathway re-activators, primary screen, cell-based, SW480, luciferase, single point, HTS; activation, % at 9.98 µM; SW480 PUMA-promoter luciferase, p53 mutant reactivation; 28,000 tested, 1.5% active; in the data active = activation above about 52%; inconclusive = no clear call, values can overlap the other calls
Numbers without * were called inactive; i = inactive; ? = inconclusive; . = no result shown; + = active, no number.

SMILES	STK33 kin inh	ID4 SMM	p53 PUMA act
NC(=O)c1c(NC(=O)Cn2c(=O)oc3ccccc32)sc2c1CCCC2	3	i	-14
OCCCNc1ncnc2scc(-c3ccccc3)c12	2	i	-34
Nc1nc(SCC(=O)c2ccccc2)nc2sc3c(c12)CCC3	5	i	113*
CC(=O)Nc1ccc(NC(=O)CCCN2C(=O)c3ccccc3C2=O)cc1	-2	i	3
CCCCCCCCC/C=C/CCCCC(=O)C1C(=O)CCC(O)C1=O (stereo not drawn)	-8	i	-1
Cc1ccc(C(=O)O)cc1S(=O)(=O)N(CCO)CCO	-4	i	-8
COc1ccc(CN(C)C[C@@H]2Oc3ccc(NC(=O)Nc4ccc5c(c4)OCO5)cc3CC(=O)N([C@@H](C)CO)C[C@H]2C)cc1	.	+	-1
COc1ccc([Si](C)(C)[C@H]2[C@H](CCn3cc(CCO)nn3)O[C@@]3(C(=O)N(Cc4cccc(N5CCOC5=O)c4)c4ccccc43)[C@@H]2C)cc1	21*	i	.
CCOC(=O)c1sc(NC(=O)c2cnccn2)c(C(=O)OC)c1C	-3	i	20
COc1ccc(CN(C)C[C@@H]2Oc3ccc(NC(=O)Cc4cn(C)c5ccccc45)cc3CC(=O)N([C@@H](C)CO)C[C@H]2C)cc1	.	+	-10
O=C(O)c1cc(NC(=O)C2CCCO2)cc(NC(=O)C2CCCO2)c1 (stereo not drawn)	0	+	-7
COc1cc(/C=C/C(=O)NCC(O)c2ccc(O)cc2)ccc1O (stereo not drawn)	-3	.	16
COc1ccc(-c2cc(=O)c3ccccc3o2)cc1	8	i	43
C[N+](C)(C)CCCC[C@@H]1NC(=O)[C@H]2C[C@@H](C(=O)NCCCCCCN)[C@@H](c3ccc(O)cc3)N2C1=O	1	.	.
CCOC(=O)NC(=O)CSc1nc2ccccc2s1	2	i	-10
O=C1C(c2c(O)[nH]c3ccccc23)=Nc2ccccc21	25*	i	-12
COC(=O)c1cc(OC)c(OC)cc1NC(=O)CSc1nc2ccccc2o1	2	i	105*
COC(=O)c1c(NC(=S)Nc2cccc(S(=O)(=O)N3CCOCC3)c2)sc2c1CCC2	1	i	-4
COc1ccc(S(=O)(=O)N(C)CC(=O)Nc2cccc(C(F)(F)F)c2)cc1	5	i	-2
COc1ccc(-c2nn(CCC(=O)O)c3nc(C)cc(C)c23)c(OC)c1	.	i	-4
C[C@@H]1[C@H]2[C@H](OC3O[C@H](CO)[C@@H](O)[C@H](O)[C@H]3O)OC=C(C(=O)O)[C@H]2C[C@@H]1O (stereo partly drawn)	1	i	.
COc1ccc([Si](C)(C)[C@@H]2[C@@H](CCO)O[C@]3(C(=O)N(Cc4cccc(N5CCOC5=O)c4)c4ccccc43)[C@H]2C)cc1	18	i	.
NCCNS(=O)(=O)c1cccc2c(Cl)cccc12	5	i	-7
COCCNC(=S)N1CCN(Cc2ccco2)CC1	11	+	-1
COC1=CC(C)c2c(c(OC)c3occ(C)c3c2C)C1=O (stereo not drawn)	7	i	2
SMILES	STK33 kin inh	ID4 SMM	p53 PUMA act
COC(=O)c1c(NC(=S)Nc2ccc([N+](=O)[O-])cc2OC)sc(C)c1C	1	i	0
C[C@H](CO)N1C[C@H](C)[C@@H](CN(C)Cc2ccccc2C(=O)O)Oc2ncc(C3=CCCCC3)cc2C1=O	.	+	11
O=S(=O)(N[C@@H]1CCCN(Cc2cccc(OCCO)c2)C1)c1ccc(Cl)c(Cl)c1	0	.	.
C[C@@H]1CN([C@@H](C)CO)C(=O)c2cc(NC(=O)CCCN(C)C)ccc2O[C@H]1CN(C)C(=O)Nc1cccc2ccccc12	.	+	3
NCCOc1ccc(Cl)cc1	-2	.	.
CC(=O)Nc1ccc(S(=O)(=O)NC2(C(F)(F)F)C(=O)N(c3ccc(C(C)C)cc3)C(C)=C2C(C)=O)cc1 (stereo not drawn)	-1	i	-2
Cc1ccc(NC(=O)COc2ccc(Cl)cc2Br)c([N+](=O)[O-])c1	1	i	14
COC(=O)Nc1nc2ccc(C(=O)c3cccs3)cc2[nH]1	22*	i	.
Cc1ccc(C(=O)Nc2ccccc2C(=O)N2CCN(c3ccccc3)CC2)cc1S(=O)(=O)N1CCCCC1	1	i	-1
Nc1ccc(-c2cc(=O)c3cc(O)ccc3o2)cc1	8	i	26
C[C@H]1CN([C@@H](C)CO)C(=O)c2cc(NS(C)(=O)=O)ccc2O[C@H]1CN(C)C(=O)Nc1ccccc1	-2	.	.
CS(=O)(=O)N1CCN(C(=S)NCc2ccco2)CC1	-3	i	14
Cc1ccc2nc(-c3ccc(NC(=O)Cn4nc([N+](=O)[O-])c(Cl)c4C)cc3)sc2c1	5	i	80*
C[C@H]1CN([C@@H](C)CO)C(=O)c2cccc(NC(=O)Nc3ccc4c(c3)OCO4)c2O[C@@H]1CN(C)S(C)(=O)=O	-3	.	.
C[C@H](CO)N1C[C@H](C)[C@@H](CN(C)C)Oc2ccc(NC(=O)Nc3ccc4c(c3)OCO4)cc2C1=O	.	i	4
COC(=O)c1cccc(O)c1C(=O)c1c(O)cc(C)cc1O	-10	i	16
COc1cccc(CN2CCN(C(=S)Nc3ccc(S(N)(=O)=O)cc3)CC2)c1	-2	i	-12
O=C1O[C@H](c2ccccc2)[C@H](c2ccccc2)N2[C@H]1[C@@H](C(=O)N1CCN(c3ncccn3)CC1)[C@]1(C(=O)Nc3ccc(C#CCCO)cc31)[C@H]2c1ccccc1OCCO	24*	i	.
Cc1ccc(NC(=O)CCN2C(=O)c3ccccc3S2(=O)=O)cc1Cl	-7	i	10
CC(=O)Nc1ccc(C(=O)CSc2nc3ccccc3o2)cc1	7	i	56*
COc1ccc([Si](C)(C)[C@H]2[C@H](CC(=O)N3Cc4ccccc4C[C@H]3CO)O[C@@]3(C(=O)N(C)c4c(Br)cc(C)cc43)[C@@H]2C)cc1	-2	.	.
CC1=Nc2ccc(C)cc2/C1=C\c1c(N)n2nc(S(=O)(=O)CC(C)C)sc2nc1=O	.	i	-3
COCCNC(=O)COc1ccc(OCCNC[C@@H](O)COc2ccccc2)cc1	.	i	-13
Cc1ccc(-c2noc(CCC(=O)NC(C)(C)C)n2)cc1	5	i	61*
Cc1ccc(SCc2[nH]n(-c3nc4ccccc4s3)c(=O)c2C=NCc2ccco2)cc1	.	i	-2
CC(=O)Nc1ccc(C(=O)CSc2nc(-c3ccccc3)cs2)cc1	3	i	88*
Cc1ccc(NC(=O)COc2ccc(Br)cc2Cl)c([N+](=O)[O-])c1	-3	i	82*
